# Source: PubChem BioAssay
# Compounds with a hit are over-represented: about 6.2% of the library has one in this group of screens.
# HCMV inh = qHTS Assay for inhibitors of the human cytomegalovirus (HCMV); HFF cells, HCMV-luciferase reporter, 72 h; hits give low values; activity change, negative = inhibition, % at 57.5 µM; 410,000 compounds, 4.5% hits; AID 1259415, 2018; in the data active = activity change below about -60%; inconclusive = no clear call, values can overlap the other calls; inactive = above about -39%
#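 HFF cells seeded 16 h at 37C, treated with compounds, infected with luciferase-reporter HCMV at MOI 1 PFU/cell; luciferase read at 72 h post infection, normalized to buffer-only and Salinomycin controls.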
# FMDV inh = High Throughput Screening for Foot and Mouth Disease Virus Antivirals; Potency, µM (series often up to 57.9 µM), for inactives: at the highest dose activity change, negative = inhibition, actives largely listed as inhibitors; FMDV antiviral cell-based qHTS; 410,000 compounds, 1.2% hits; calls by dose curve; tested in HEK293T cells; note: read-out not given here; potency is the fitted concentration of half-maximal effect; nearly all actives have a fitted effect of over 45% in size
# LASV entry inh = qHTS for Inhibitors of binding or entry into cells for Lassa Virus; Lassa virus pseudotype entry inhibition, cell reporter; 300,000 compounds, 1.2% hits; AID 540256, 2011; Potency, µM (titrated, usually from 37.9 µM), for the others: top-dose activity change, negative = inhibition, usual class: inhibitors; calls by dose curve; tested in HEK293 cells; note: potency is the fitted concentration of half-maximal effect; nearly all actives have a fitted effect of over 50% in size
# MARV entry inh = qHTS for inhibitors of binding or entry into cells for Marburg Virus; Marburg virus pseudotyped entry inhibition, cell reporter; Potency, µM (titrated, usually from 37.8 µM), inactives show top-dose activity change, negative = inhibition, usual class: inhibitors; 300,000 compounds, 1.8% hits; calls by dose curve; tested in HEK293 cells; note: potency is the fitted concentration of half-maximal effect
# The depositor's hits bear a star; ? = inconclusive; . = no result given; ! = not active in a repeat; [ ] = another dose, or the depositor's remark. % is set by controls: 0 for no effect and ±100 for the full control effect.
SMILES,HCMV inh,FMDV inh,LASV entry inh,MARV entry inh
CCN(CC)CCn1c(=N)n(CCOc2ccccc2)c2ccccc21,?,?,20.6µM*,4.11µM*
CCOc1cc(/C=C/c2cccc[n+]2C)ccc1OCC(=O)Nc1ccc(C)cc1,-95.3*,-1.9%,-24.5%[46.1 µM],-22.3%[46.1 µM]
CCCOC(=O)c1c(NC(=O)c2nc3ncccn3n2)sc(C(=O)OCC)c1C,13.8,-5.2%,5.9%[46.1 µM],?
O=C1CC(Sc2nnc(-c3ccccc3O)o2)C(=O)N1c1ccccc1 (stereo unspecified),-31.7,.,9.2µM*,-6.5%
Cc1cc(NC(=O)C(C)(C)C)cc(-c2nc3ncccc3o2)c1O,-11.8,-1.2%,-1.3%[46.1 µM],-5.6%[46.1 µM]
CCC(CC)C(=O)N(C)c1c(C)nc2c(OCc3ccc(OC(F)F)cc3)cccn12,-34.3,?,.,.
O=C(N/N=C/c1ccc2c(c1)OCO2)c1cc(-c2ccccc2)nc2ccccc12,-34.0,3.7%,?,?
O=C(CN1C(=O)COc2ccc(S(=O)(=O)N3CCCC3)cc21)N1CCN(c2ccc(Cl)cc2)CC1,-16.4,-22.3%,10.0%[46.1 µM],?
CC(=O)c1c(CSc2ccccc2)oc2ccc(O)c(CN(C)C)c12,-69.5*,-11.0%,?,?
O=C(Nc1ccncc1)c1ccc(Cl)c(S(=O)(=O)N2CCc3ccccc32)c1,-68.6*,?,7.94µM*,?
Cc1ccc(NC(=O)c2c(NC(=O)c3ccc(F)cc3)sc3c2CCCC3)cc1C,21.1,45.2%,-3.6%[46.1 µM],.
COC(=O)C1=C(C)N(Cc2ccccc2)C(=NCc2ccc3c(c2)OCO3)N[C@H]1c1ccccc1,-3.7,-21.9%,.,.
CCOC(=O)c1c(NC(=O)c2ccc(S(=O)(=O)N3CCC(C)CC3)cc2)sc2c1CCN(CC)C2,-81.8*,-7.4%,-1.4%[46.1 µM],.
Cc1cc(Nc2cc(F)c(F)c(F)c2)cc(=O)n1-c1cc(F)c(F)c(F)c1,-38.8,.,.,.
Cc1ccccc1NC(=O)c1c(NC(=O)Cc2ccccc2)sc2c1CCC2,-30.1,-12.3%,2.0%[46.1 µM],.
CCN(CC)c1ccc(NC(=O)CSc2nc(-c3cccs3)cc(C(F)(F)F)n2)cc1,7.0,-16.4%,0.5%[46.1 µM],-1.8%[46.1 µM]
CCOC(=O)/C=c1/s/c(=C\c2c(OC)ccc3ccccc23)c(=O)n1CC(=O)NCC1CCCO1 (stereo unspecified),-87.4*,-11.2%,?,?
CCN1CCC(N(Cc2ccc(F)cc2)C(=O)Nc2cc(Cl)ccc2C(=O)OC)CC1,-39.9,?,?,.
O=C(Cc1ccccn1)N1CC(=O)N2[C@H](C1)[C@@H](c1ccc(Br)cc1)[C@@H]2CO,63.1,.,.,.
COC(=O)[C@]12CCCCC=C1N(Cc1ccc(Cl)cc1Cl)C(=O)[C@H](CC(=O)NCCCN1CCCC1=O)C2,17.6,-13.9%,.,.
COc1ccc(CNC(=O)/C=C/c2ccc3[nH]cc(CCN(C)C)c3c2)cc1,?,24.3%,-13.6%,35.5µM*!
COc1ccccc1CCn1c(=O)cnc2cncnc21,.,-15.3%,.,.
COC(=O)C1C[C@@]23C(=NN=C(SC)C2N(C)c2ccc(OC)cc23)N1C(C)=O (stereo partly specified),.,.,?,-33.2%[14.2 µM]
CCn1c(=N)n(CCOc2ccc(Br)cc2)c2ccccc21,-101.2*,?,-30.7%[46.1 µM],.
Cc1ccsc1/C=N/NC(=O)c1ccncc1,31.2,16.0%,13.3%,19.8%[46.1 µM]
SMILES,HCMV inh,FMDV inh,LASV entry inh,MARV entry inh
C/C(=N\NC(=O)c1ccccc1)c1ccc(NC(=O)C(F)(F)F)cc1,.,.,.,0.3%[46.1 µM]
CC(=O)c1cccc(NC(=O)C2CCCN(S(=O)(=O)c3ccc(F)cc3)C2)c1 (stereo unspecified),-19.4,?,-10.9%,-12.0%
COC(=O)C1=C(C)N(CCc2cc(OC)c(OC)c(OC)c2)C(=O)NC1c1ccc(Br)cc1 (stereo unspecified),.,.,-3.0%[14.3 µM],2.2%[14.2 µM]
Cc1nn(-c2ccc(N3CCCC3)nn2)c(C)c1CCC(=O)N1CCN(c2ccccc2F)CC1,-61.5*,-14.8%,-1.1%[46.1 µM],.
CC(=O)Nc1ccc(CN(C)c2c(C)nc3ccc(C(=O)NC4CCN(Cc5ccccc5)CC4)cn23)cc1,-97.1*,-18.2%,.,.
Cc1cc(/C=N/n2c(COc3ccccc3)nc3ccccc3c2=O)c(O)c([N+](=O)[O-])c1,-62.9*,-29.0%,?,?
COc1ccc(NC(=O)CSc2nc(=O)n(CCN3CCOCC3)c3c2CCC3)cc1,-32.5,-8.1%,1.1%,-0.2%
O=C1CC(c2cc(Br)ccc2F)c2cc3c(cc2N1)CCC3 (stereo unspecified),-73.4*,-13.6%,?,?
O=C(Oc1ccc(C(=S)N2CCOCC2)cc1)c1ccccc1,-19.8,-3.4%,7.8%[46.1 µM],?
CC(=O)c1c(C)n(-c2cccc(C)c2)c2ccc(OC(=O)COc3ccccc3)cc12,-62.6*,0.0%,-13.3%[46.1 µM],-16.9%[46.1 µM]
COc1ccc(CN2CCN(c3ncccn3)CC2)c(C)c1C,8.8,?,.,.
COCCN(Cc1ccco1)C(=O)C1CCCN(c2ncnc3c2nc2n3CCCCC2)C1 (stereo unspecified),-18.3,18.7%,11.2µM*,?
CCCN(CCC)S(=O)(=O)c1ccc(C(=O)Nc2nc3c(s2)CCc2ccccc2-3)cc1,-72.1*,-25.2%,?,?
COc1cc2[nH]c(=O)n(Cc3ccc(C(=O)N4CCN(c5cccc(C)c5C)CC4)cc3)c(=O)c2cc1OC,-107.9*,-0.7%,-2.0%[46.1 µM],12.0%[46.1 µM]
Nc1nc(=O)n(C2OC(CO)C(O)C2O)cc1F (stereo unspecified),-99.0*,-3.7%,.,.
CCc1cccc(CC)c1NC(=O)CN1CC(C)SC1=NC1CCCCC1 (stereo unspecified),-63.1*,-13.2%,?,?
Cc1cc(C(=O)c2ccccc2)c(NC(=O)CCl)s1,53.1,?,-16.5%,1µM*
CCn1c(=O)c2cc(C(=O)NCCN(C)C)sc2c2ccccc21,2.1,-3.5%,?,7.08µM*
CCn1c(CSCc2ccccc2)n[nH]c1=S,-73.1*,-7.7%,-11.6%,1.2%[46.1 µM]
CN1C2CCC1/C(=C\c1ccccc1)C(=O)/C2=C\c1ccccc1,-66.1*,?,?,14.6µM*
Cc1ccc(N(C(=O)c2nsc(Cl)c2Cl)C(C(=O)NC2CCCC2)c2ccc(O)cc2)cc1C (stereo unspecified),?,-15.4%,1.58µM*,?
COc1ccc(Cl)cc1NC(=O)CSc1c2c(nc3ccccc13)CCC2,-69.6*,?,3.8%[46.1 µM],-3.7%[46.1 µM]
COc1ccc2[nH]c(C)c(CCNS(=O)(=O)c3cc(F)ccc3OC)c2c1,-0.7,28.6%,3.9%[46.1 µM],?
Cc1ccc(OCC(=O)N2CCC(Cc3ccccc3)CC2)c([N+](=O)[O-])n1,-74.2*,-17.3%,.,.
Cc1nc(N2CCOCC2)nc(N2CCCCC2C)c1[N+](=O)[O-] (stereo unspecified),4.5,-23.9%,.,.
CC[C@@H](NCCCn1cnc2c(SC)ncnc21)c1ccccc1,?,0.0%,.,.
COC1=C(C(=O)c2ccccc2)C(=O)[C@@]2(CC=C(C)C)C[C@@H]([S+](=O)([O-])c3ccccc3)C(C)(C)[C@@]1(CC=C(C)C)C2=O,.,.,?,-16.6%[14.2 µM]
CC(C)c1ccc(N2C(=O)NC(=O)/C(=C/C=C/c3ccco3)C2=O)cc1,-100.5*,12.6µM*,?,?
CC1(C)[C@H](C(=O)NC2CCCCCC2)CC[C@]1(C)C(=O)O,.,.,.,20.9%
